Screens (PubChem)
Bfl-1 A1 inh: caspase 3/7 activation in MEF A1-2A-BIM cells, primary screen, A1 inhibitor project, cell-based, luminescence, HTS. Caspase-Glo 3/7 luminescence, 3 h; percent of clofoctol response, vehicle zero. caspase activation, % (concentration not given with the values). 330,000 tested, 0.066% active. AID 2462, 2010;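 active = over half of replicate activation scores above 10%, or exactly half above 10 with the replicate mean above 10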
AHR act: AHR activators, primary screen, cell-based, luminescence, luciferase reporter, human. activation, % at 5 µM. 320,000 tested, 2.5% active. AID 2796, 2010. Aryl hydrocarbon receptor (Homo sapiens), P35869. AHR-responsive luciferase reporter cells; in the data active = activation above about 47%;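 also: 0% = vehicle wells and 100% = reference agonist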
VLA-4 inh: inhibition in human VLA-4 binding assay, primary screen, VLA-4 allosteric modulator project, MLPCN library, flow cytometry, VLA-4 expressing cells; Integrin alpha-4 (Homo sapiens), P13612; ligand binding flow cytometry; inhibition, % (about 7 µM as worked out from the volumes in the protocol); 330,000 tested, 0.2% active; AID 2557, 2010; in the data active = inhibition above about 50%
Efflux pump mplx: inhibitors of Candida efflux pumps in yeast, primary screen, S. cerevisiae, Nile Red, multiplex; S. cerevisiae Candida pump triplex; inhibition, % at 10 µM; 330,000 tested, 0.44% active;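 active = plate passing quality check with inhibition over a set limit, or well fluorescence over plate mean plus 4 SD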;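 also: Nile Red retained in pooled yeast measured as flow cytometry median fluorescence; 0% = buffer negative control and 100% = Enniatin B positive control; higher means more Nile Red kept so more efflux inhibition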
ALR H2O2 inh: inhibitors of human ALR sulfhydryl oxidase, primary screen, biochemical, H2O2 detection, HRP-luminol luminescence, single point; inhibition, % (concentration not given with the values); purified ALR, DTT oxidation; 290,000 tested, 3.8% active;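 active = mean replicate inhibition above about 79%, with every replicate also reaching it, limit read from the data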
Mot1-301 SUMO: yeast Mot1-301 growth rescue at high temperature, primary screen, SUMOylation pathway inhibitor project, S. cerevisiae, ATP luminescence, 38.5C; S. cerevisiae Mot1-301 growth rescue; percent above DMSO median, 100 means doubled; growth rescue, % at 18.8 µM; 320,000 tested, 1% active;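 active = every valid replicate shows activation above 250% relative to neutral control wells; inactive = the rest, any valid replicate at or below 250%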;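 also: OY570 slx delta 5 strain wells were the positive control but not used for scaling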
* marks the source's active call; other numbers are inactive results. Hits are enriched below; roughly 7.2% of the tested compounds scored in any of these assays.

What do the screens show for `CC(=O)NCC(=O)N1CCCC(C(=O)c2ccc(Oc3ccccc3)cc2)C1` (centres undefined)?
Bfl-1 A1 inh: -0.2; AHR act: -0.8; VLA-4 inh: 2.5; Efflux pump mplx: -0.7; ALR H2O2 inh: 2.0; Mot1-301 SUMO: -4.2

How did Cc1ccc(C#N)c(SCc2cc3c(cc2Cl)OCO3)n1 do in these assays?
Bfl-1 A1 inh: 0.8; AHR act: 50.9*; VLA-4 inh: 11.9; Efflux pump mplx: 3.6; ALR H2O2 inh: -2.7; Mot1-301 SUMO: -0.3

How did CN(Cc1ccno1)Cc1cn(Cc2ccccc2)nc1-c1ccc2c(c1)OCO2 do in these assays?
Bfl-1 A1 inh: 1.1; AHR act: 7.9; VLA-4 inh: 2.0; Efflux pump mplx: -0.1; Mot1-301 SUMO: 4.8

What do the screens show for `c1ccc(-c2nc(CSc3nnc(-c4cccs4)o3)cs2)cc1`?
Bfl-1 A1 inh: -0.2; AHR act: 15.2; VLA-4 inh: -3.2; Efflux pump mplx: 0.1; ALR H2O2 inh: 98.0*; Mot1-301 SUMO: 166.9

How did CCCCn1c(N)c(N(CCOC)C(=O)CN2c3ccccc3CC2C)c(=O)[nH]c1=O (centres undefined) do in these assays?
Bfl-1 A1 inh: 1.8; AHR act: 2.4; VLA-4 inh: 1.9; Efflux pump mplx: 0.1; ALR H2O2 inh: -26.2; Mot1-301 SUMO: -17.5

Results for COc1ccccc1OCCn1cc(/C=N/n2cnnc2)c2ccccc21 ?
Bfl-1 A1 inh: -0.1; AHR act: 49.4*; VLA-4 inh: -0.6; Efflux pump mplx: 0.5; ALR H2O2 inh: 2.4; Mot1-301 SUMO: 7.9

What do the screens show for `O=C(CNS(=O)(=O)c1ccc2ccccc2c1)OCc1csc(-c2ccccc2)n1`?
Bfl-1 A1 inh: -0.2; AHR act: 7.9; VLA-4 inh: 0.2; Efflux pump mplx: 0.1; ALR H2O2 inh: 98.6*; Mot1-301 SUMO: -2.4

Results for Cc1ccc(C(=O)N/C(=C\c2cn(C)c3ccccc23)C(=O)N2CCOCC2)cc1 ?
Bfl-1 A1 inh: 0.5; AHR act: 18.5; VLA-4 inh: 10.0; Efflux pump mplx: 0.0; ALR H2O2 inh: -3.4; Mot1-301 SUMO: 5.9

What do the screens show for `CCC(CC)c1nnc(NC(=O)c2c(-c3ccccc3)noc2C)s1`?
Bfl-1 A1 inh: 0.0; AHR act: 1.4; VLA-4 inh: 15.1; Efflux pump mplx: -0.1; ALR H2O2 inh: 77.8*; Mot1-301 SUMO: -5.6

How did Fc1ccc(-n2c(-c3ccc4c(c3)OCO4)n[nH]c2=S)cc1Cl do in these assays?
Bfl-1 A1 inh: 0.0; AHR act: 5.4; VLA-4 inh: -5.0; Efflux pump mplx: -0.2; ALR H2O2 inh: 96.4*; Mot1-301 SUMO: 4.0

Results for CC1Cc2cc(S(=O)(=O)N3CCCC(C(=O)N4CCCCC4)C3)ccc2N1C(=O)C1CC1 (centres undefined) ?
Bfl-1 A1 inh: 0.3; AHR act: -0.3; VLA-4 inh: 2.8; Efflux pump mplx: 0.2; ALR H2O2 inh: -2.1; Mot1-301 SUMO: 3.3

How did CCc1cc2c(=O)c(-c3nc(C)cs3)coc2cc1O do in these assays?
Bfl-1 A1 inh: -5.6; AHR act: 60.2*; VLA-4 inh: 2.7; Efflux pump mplx: -0.1; ALR H2O2 inh: -6.1; Mot1-301 SUMO: -3.9

What do the screens show for `Cc1ccc(CSc2nnc(-c3cccnc3)n2N)cc1`?
Bfl-1 A1 inh: -0.3; AHR act: 1.3; VLA-4 inh: 27.2; Efflux pump mplx: 0.1; ALR H2O2 inh: -3.0; Mot1-301 SUMO: -25.5

How did Cc1ccc2nc(SCC(=O)c3c[nH]c4ccccc34)[nH]c2c1 do in these assays?
Bfl-1 A1 inh: -0.8; AHR act: 46.1; VLA-4 inh: -32.5; Efflux pump mplx: 0.0; ALR H2O2 inh: -33.4; Mot1-301 SUMO: -9.6

What do the screens show for `CCOc1ccccc1N/C=C(\C#N)c1nc2ccccc2n1C`?
Bfl-1 A1 inh: 0.6; AHR act: 30.1; VLA-4 inh: -10.2; Efflux pump mplx: -0.4; ALR H2O2 inh: -0.9; Mot1-301 SUMO: -11.2

What do the screens show for `O=C(/C=C/c1ccc(Cl)cc1)NCCCN1CCOCC1`?
Bfl-1 A1 inh: 0.4; AHR act: 1.4; VLA-4 inh: 4.8; Efflux pump mplx: 0.1; ALR H2O2 inh: -15.2; Mot1-301 SUMO: 8.9

What do the screens show for `O=C1OCC(CO)(CO)N=C1NNc1ccccc1Cl`?
Bfl-1 A1 inh: 0.1; AHR act: 7.9; VLA-4 inh: 13.5; Efflux pump mplx: 0.0; ALR H2O2 inh: 99.4*; Mot1-301 SUMO: 171.1
